TDP1 cell noCPT – qHTS for Inhibitors of human tyrosyl-DNA phosphodiesterase 1 (TDP1): qHTS in cells in absence of CPT. AID 686978, 2013. Potency, µM (titrated, usually from 46.2 µM), without a hit: top-dose activity change, negative = growth inhibition, hits mostly inhibitors. DT40 Tdp1-/- hTDP1 cells, no CPT, ATP luminescence, 48 h. 420,000 compounds, 15% hits; note: potency is the fitted concentration of half-maximal effect; % is set by controls: 0 for no effect and ±100 for the full control effect; nearly all actives have a fitted effect of over 55% in size
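Luminescent ATP content (CellTiter-Glo) served as the growth readout. Knockout chicken DT40 cells expressing human TDP1 were exposed to compounds without camptothecin for a minimum 48 hr at 37 °C.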
DT40 TDP1 CPT – growth inhibition of DT40 Tdp1-/-;hTDP1 cells with camptothecin (screen for TDP1 inhibitors); chicken DT40 Tdp1-/-;hTDP1 cells + 20 nM CPT, ATP luminescence, 48 h; AID 686979; Potency, µM (highest dose often 46.2 µM), for inactives: top-dose activity change, negative = growth inhibition, actives largely listed as inhibitors; 420,000 compounds, 12% hits; note: potency is the fitted concentration of half-maximal effect; % is set by controls: 0 for no effect and ±100 for the full control effect; nearly all actives have a fitted effect of over 55% in size
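Chicken DT40 Tdp1-/- cells complemented with human TDP1, 400 cells/well, exposed to compounds plus 20 nM camptothecin for at least 48 h at 37 C; viability read as ATP content by CellTiter-Glo luminescence.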
D3 antag – blocks the human D3 dopamine receptor; D3R cells, DiscoveRx beta-arrestin luminescence, antagonist mode; active compounds read low; P35462; max response, negative = inhibition, %; 360,000 compounds, 2.5% hits; in the data active = max response below about -50%; inconclusive = no clear call, values can overlap the other calls; note: % is set by controls: 0 for no effect and ±100 for the full control effect
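Cells plated overnight at 1500 cells/well, then exposed to library compounds with dopamine controls for 90 minutes at 37 degrees C. DiscoveRx reagent added for 30–60 minutes at room temperature; luminescence read, quantitative HTS format.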
ClpP mod – qHTS Assay for Activators of ClpP; ATP-dependent Clp protease proteolytic subunit (Bacillus subtilis (strain 168)), P80244; purified B. subtilis ClpP, FRET peptide cleavage, 20 min; Potency, µM (top dose mostly 57.5 µM), without a hit: top-dose activity change, negative = active; 340,000 compounds, 1.9% hits; active = well fitted falling curve with a large enough effect; inconclusive = small, poorly fitted or top-dose-only effect; inactive = no such curve, though single readings can be large or run the other way; note: potency is the fitted concentration of half-maximal effect; the source files actives as falling curves though it sought activators and does not explain the sign; nearly all actives have a fitted effect of over 65% in size
Target sequence (P80244 whole entry, looked up): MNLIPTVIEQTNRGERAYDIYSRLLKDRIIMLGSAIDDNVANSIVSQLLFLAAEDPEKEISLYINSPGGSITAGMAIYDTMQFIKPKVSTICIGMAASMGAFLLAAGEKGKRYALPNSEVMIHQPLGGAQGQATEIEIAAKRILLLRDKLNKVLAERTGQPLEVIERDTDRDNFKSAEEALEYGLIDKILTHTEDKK
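Purified B. subtilis ClpP, 10 microg/mL final in Tris/HCl pH8 with KCl, BSA, glycerol and Tween-20, cleaved an Abz/nitrotyrosine-quenched decapeptide. Fluorescence (ex 320, em 430) was read at 0 and 20 min at room temperature. Delta was normalized to 5.8 microM ADEP and DMSO/no-enzyme controls.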
DRD3 agonist – D3 dopamine receptor (human) agonism. P35462. D3R DiscoveRx beta-arrestin cells, luminescence, 90 min. max activation, %. 410,000 compounds, 0.58% hits; in the data active = max activation above about 30%; note: 0% is about no effect
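Agonist mode: compounds and dopamine controls were applied to plated cells for 90 min at 37 degrees C after an overnight attachment at 1500 cells/well. Luminescent read-out followed 30 - 60 minutes at room temperature with DiscoveRx detection reagent.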
IL1B secr inh – inhibitors of inflammasome signaling (IL-1 beta secretion); THP-1 LPS/ATP IL-1B secretion, AlphaLISA, 16 h; active compounds read low; activity change, % at 57.5 µM; 360,000 compounds, 4.7% hits; in the data active = activity change below about -50%; inconclusive = mostly about -30% to -49%; note: % is set by controls: 0 for no effect and ±100 for the full control effect
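Secreted IL-1B measured by AlphaLISA bead assay after 16 h compound exposure of THP-1 cells; compounds (final up to 57.5 uM) added 1 h before LPS (250 ng/mL) and ATP (1.25 mM) stimulation; lower signal means less secretion.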
* hit, by the source's call; i = inactive; ? = inconclusive; / = no result shown. The list is not random: actives were taken first. Their share in the collection is about 21%. Unless noted, calls come from the whole dose curve; as a rule, active = well fitted inhibition curve with a large enough effect; inconclusive = small, poorly fitted or top-dose-only effect; inactive = flat fitted curve, though single readings scatter.

SMILES | TDP1 cell noCPT | DT40 TDP1 CPT | D3 antag | ClpP mod | DRD3 agonist | IL1B secr inh
Cc1ccc(CNC(=O)c2c(O)nc3cc(C)ccn3c2=O)cc1 | -4.6% | -6.0% | / | -10.5% | 3.8 | /
Cc1cccc(NC(=S)N(CCc2nc3cc(C)c(C)cc3[nH]2)Cc2cccnc2)c1 | -15.6% | 0.2% | -20.7 | 0.5% | -11.0 | 2.9
CC1CCCN(CC(O)COc2ccc(-c3ccccc3)cc2)C1 (configuration not stated) | ? | ? | ? | / | -26.0 | ?
CC1Cc2ccccc2N1C(=O)Cn1cnc2c1c(=O)n(C)c(=O)n2C (configuration not stated) | 23.1µM* | ? | 17.9 | 0.7% | 0.3 | i
CCN(C(=O)c1cc(S(=O)(=O)N2CCc3ccccc32)cn1C)c1cccc(C)c1 | 13µM* | ? | / | 0.0% | -10.6 | /
CC1(C)OC2C(CO)OC(n3cnc4c(=S)nc(N)[nH]c43)C2O1 (configuration not stated) | 14.6µM* | 11.6µM* | 0.0 | -5.3% | 4.0 | 18.0
Cn1c(=O)c2c(nc(Br)n2C/C=N/NC(N)=S)n(C)c1=O | ? | 20.6µM* | -11.1 | / | -10.8 | /
CC(NC(=O)c1c(O)nc2ccccn2c1=O)c1ccccc1 (configuration not stated) | 18.4µM* | 23.1µM* | / | 3.6% | -4.0 | /
OC1(c2ccccc2)CC(c2ccccc2)c2ccccc2O1 (configuration not stated) | ? | -25.0% | 5.3 | / | 72.9* | -99.2*
CCOC(=O)c1ccc(NC(=O)NCCc2ccccc2OC)cc1 | 14.6µM* | ? | 3.5 | -0.7% | -2.5 | -7.2
CC(=O)N1CCN(Cc2nc3cc(NC(=O)Cn4nc(C)c5ccccc5c4=O)ccc3n2C)CC1 | -31.8% | 7.1% | -27.7 | -7.3% | -4.1 | 0.0
C[C@H]1CN([C@@H](C)CO)C(=O)CCCn2cc(nn2)CO[C@@H]1CN(C)C(=O)Nc1ccc(C(F)(F)F)cc1 | -18.5% | -15.7% | -10.4 | 0.7% | 10.3 | 3.6
COCCNC(=O)c1c(NC(=O)Cc2coc3cc(C)ccc23)sc2c1CCCC2 | ? | 23.1µM* | / | -2.7% | 7.8 | /
O=c1cc(/C=C/c2ccccc2)oc2c1ccc1ccccc12 | ? | ? | 6.0 | 28.2µM* | 5.9 | -4.1
CC1CCC/C(=N\NC(=S)Nc2ccccc2)C1 (configuration not stated) | 10.3µM* | 8.2µM* | -0.2 | -0.4% | 0.3 | -25.5
Nc1nc(=S)c2ncn(C3OC(CO)C(O)C3O)c2[nH]1 (configuration not stated) | 8.2µM* | 4.11µM* | ? | 1.6% | -3.2 | 13.7
CC(C)C(=O)NC(NC(=S)Nc1ccc(S(N)(=O)=O)cc1)C(Cl)(Cl)Cl (configuration not stated) | 1.6% | -7.2% | 5.1 | -2.5% | -2.3 | -13.3
Cc1ccccc1C(=O)N1CCN(c2ccc(NC(=S)NC(=O)c3ccco3)cc2)CC1 | 25.9µM* | 23.1µM* | 18.6 | -2.4% | 0.0 | ?
